Results: paper PMC5540273 (PLoS ONE, 2017)

How the values were obtained:
Settings in all cases: concentration: 1 μM,replicates: in singlicate; n = 1
PRKD3 = tested on: PRKD3
PRKG1 = tested on: PRKG1
PRKG2 = tested on: PRKG2
PRKR = tested on: T1, PRKR
T1 construct: gene EIF2AK2

PRKX = tested on: PRKX
PRP4 = tested on: PRP4
PYK2 = tested on: T2, PYK2
T2 construct: gene PTK2B

QSK = tested on: QSK
RAF1 = tested on: RAF1
RET = tested on: RET
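Note: KINOMEscan kinase panel screen.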

Row | Structure (SMILES) | %Inh (PRKD3) [%] | %Inh (PRKG1) [%] | %Inh (PRKG2) [%] | %Inh (PRKR) [%] | %Inh (PRKX) [%] | %Inh (PRP4) [%] | %Inh (PYK2) [%] | %Inh (QSK) [%] | %Inh (RAF1) [%] | %Inh (RET) [%]
1 | C[C@@H](Oc1cc(-n2cnc3ccc(-c4ccncc4)cc32)sc1C(N)=O)c1ccccc1Cl [GSK483724] | 27 | 0 | 0 | 0 | 33 | 23 | 0 | 0 | 11 | 22
2 | CC(=O)c1c(-c2ccncc2)[nH]c(-c2ccncc2)c1C [GW493036] | 100 | 75 | 73 | 0 | 0 | 22 | 0 | 0 | 41 | 26
3 | C[C@@H]1CNc2c(sc3ccc4nc(-c5ccc(O)cc5)ccc4c23)C(=O)N1 | 43 | 12 | 61 | 0 | 0 | 12 | 19 | 0 | 0 | 13
4 | CS(=O)c1ccc(-c2coc3ccc(-c4n[nH]c(=O)o4)cc23)cc1 (stereo not drawn) | 0 | 4 | 0 | 20 | 0 | 14 | 4 | 0 | 20 | 12
5 | O=C(Nc1ccc(Oc2ccc3nc(NC(=O)C4CC4)cn3n2)c(F)c1)c1cccn(-c2ccccc2)c1=O | 0 | 30 | 1 | 0 | 0 | 0 | 19 | 0 | 87 | 99.9
6 | O=C(Nc1cccc(Oc2ccc3nccn3n2)c1)Nc1cccc(C(F)(F)F)c1 | 20 | 6 | 0 | 0 | 0 | 11 | 3 | 14 | 90 | 86
7 | Cc1ccc2c(-c3ccnc(Nc4ccc(C(F)(F)F)cc4)n3)cnn2n1 [GW819776] | 0 | 8 | 0 | 0 | 0 | 0 | 16 | 14 | 15 | 0
8 | O=c1[nH]cc(-c2ccc(O)cc2)c2sc(-c3ccncc3)cc12 [GSK1033723] | 1 | 16 | 14 | 0 | 10 | 22 |  | 1 | 7 | 29
9 | CC(=O)Nc1nc2cnc(Nc3cc(NC(=O)c4cccc(CC(C)(C)C#N)c4)ccc3C)nc2s1 | 0 | 0 | 17 | 0 | 35 | 6 | 9 | 0 | 99.5 | 99.7
10 | Cc1ccc(CC(=O)N2CCc3cc(-c4cn(C)c5ncnc(N)c45)ccc32)cc1 [GSK2634758] | 0 | 4 | 12 | 7 | 12 | 20 | 0 | 0 | 7 | 7
11 | Cn1cc(-c2cccc3c(N)c(C(N)=O)nnc23)cn1 | 21 | 39 | 11 | 0 | 3 | 1 | 9 | 3 | 0 | 12
12 | Cl.Nc1n[nH]c2cc(-c3ccccn3)ccc12 [GSK2189892] | 0 | 0 | 0 | 0 | 13 | 24 | 0 | 0 | 6 | 2
13 | COc1cc2ncn(-c3cc(OCC4CCCCC4)c(C(N)=O)s3)c2cc1OC [GSK204559] | 2 | 9 | 0 | 0 | 10 | 0 | 0 | 12 | 9 | 17
14 | C[C@@H](Oc1cc(-n2cnc3cc(-c4ccncc4)ccc32)sc1C(N)=O)c1ccccc1Cl [GSK479719] | 16 | 3 | 2 | 0 | 2 | 14 | 13 | 9 | 13 | 36
15 | CN(c1ccccc1CNc1nc(Nc2ccc3c(c2)CC(=O)N3)ncc1C(F)(F)F)S(C)(=O)=O | 70 | 0 | 0 | 0 | 17 | 0 |  | 0 | 0 | 87
16 | O=C1NCCc2[nH]c(-c3ccncc3)cc21 | 43 | 83 | 99.1 | 9 | 28 | 43 | 0 | 0 | 17 | 0
17 | COC(=O)c1cccc(NC(=O)NC2CCN(c3ccnc(Nc4cc(OC)c(OC)c(OC)c4)n3)C2)c1 (stereo not drawn) [GSK1379767] | 0 | 0 | 7 | 19 | 5 | 44 | 0 | 0 | 7 | 11

Row | Structure (SMILES) | %Inh (PRKD3) [%] | %Inh (PRKG1) [%] | %Inh (PRKG2) [%] | %Inh (PRKR) [%] | %Inh (PRKX) [%] | %Inh (PRP4) [%] | %Inh (PYK2) [%] | %Inh (QSK) [%] | %Inh (RAF1) [%] | %Inh (RET) [%]
18 | CS(=O)(=O)Nc1ccc(-c2ccnc3[nH]ccc23)cc1 [GSK993273] | 0 | 77 | 77 | 41 | 42 | 64 | 20 | 17 | 12 | 22
19 | CC(=O)Nc1ccc(-c2cc3ncnc(SCC(=O)O)c3s2)cc1 | 7 | 1 | 10 | 23 | 24 | 22 | 0 | 1 | 14 | 15
20 | Cc1ccc(C(=O)Nc2ccc(Oc3ccc4nc(NC(=O)C5CC5)cn4c3)c(F)c2)c(=O)n1-c1ccccc1 | 0 | 5 | 0 | 4 | 0 | 38 | 19 | 0 | 82 | 100
21 | CN1CCN(CCNc2nc3cc(Oc4ccc(NC(=O)Nc5cc(C(F)(F)F)ccc5F)cc4)ccc3[nH]2)CC1.Cl.Cl [GW768504] | 0 | 2 | 0 | 24 | 0 | 0 | 18 | 0 | 75 | 99.9
22 | COc1cc2c(Nc3ccc(NC(=O)c4ccccc4)cc3)ncnc2cc1OCCCN1CCOCC1 [GSK301329] | 0 | 0 | 21 | 0 | 22 | 0 | 0 | 18 | 1 | 79
23 | O=C(Nc1cccc(C(F)(F)F)c1)c1cccc(Oc2ccc3nccn3n2)c1 | 0 | 19 | 1 | 0 | 17 | 8 | 0 | 6 | 75 | 69
24 | Cl.Cl.NC[C@H](CC1CCCCC1)NC(=O)c1ccc(-c2ccnc3[nH]ccc23)s1 [GSK1581428] | 96.2 | 99.9 | 99.2 | 13 | 97.9 | 81 | 41 | 9 | 0 | 38
25 | CN1CCN(CCCNc2nccc(-c3c(-c4ccc(F)cc4)nn4cc(C(N)=O)ccc34)n2)CC1 [GW622475] | 89 | 6 | 0 | 2 | 8 | 0 | 9 | 30 | 35 | 38
26 | CSc1nccc(-c2c(-c3ccc(F)cc3)ncn2CCCN2CCOCC2)n1.Cl [SB-217146] | 0 | 0 | 0 | 0 | 0 | 0 | 5 | 5 | 0 | 2
27 | N#Cc1cccc(C(=O)NC2CCN(c3ccnc(Nc4ccc(F)cc4)n3)C2)c1 (stereo not drawn) [GSK1379708] | 0 | 1 | 0 | 0 | 14 | 29 | 3 | 0 | 2 | 18
28 | COc1ccc(Nc2nccc(N3CCC(NC(=O)c4cccc(C#N)c4)C3)n2)cc1 (stereo not drawn) [GSK1379730] | 0 | 12 | 15 | 0 | 0 | 9 | 18 | 2 | 0 | 28
29 | C[C@@H]1CNc2c(sc3ccc4nc(-c5ccncc5)ccc4c23)C(=O)N1 | 34 | 35 | 57 | 0 | 34 | 0 | 3 | 0 | 0 | 14
30 | Nc1nccc(-c2ccc3c(N)n[nH]c3c2)n1 [GSK1034945] | 4 | 0 | 68 | 0 | 68 | 27 | 8 | 0 | 17 | 9
31 | CC(C(=O)NC1CCN(c2ccnc(Nc3ccc(F)cc3)n2)C1)c1ccc(Cl)cc1 (stereo not drawn) [GSK1379713] | 2 | 9 | 0 | 0 | 6 | 0 |  | 0 | 0 | 0
32 | NC(=O)c1ccc(-c2cc3ncnc(SCC(=O)O)c3s2)cc1 | 0 | 0 | 0 | 100 | 0 | 44 |  | 0 | 3 | 0
33 | COC(=O)Nc1nc2cc(Oc3ccc(NC(=O)Nc4cc(C(F)(F)F)ccc4Cl)cc3)ccc2[nH]1.Cl [GW697465] | 9 | 2 | 0 | 0 | 15 | 43 | 24 | 9 | 89 | 100
34 | CCCC(=O)Nc1n[nH]c2ncccc12 [SB-601436] | 0 | 5 | 0 | 0 | 0 | 8 | 7 | 0 | 0 | 0
